Screening data (PubChem)
Rows were chosen to be rich in hits. Some 7.5% of all compounds tested hit in one or more screens of this group.
FLuc modulator – inhibits or activates purified firefly luciferase, miR-21 counter-screen. purified FLuc, Km substrates, luminescence inhibition. Potency, µM (doses to about 57.5 µM), for inactives: top-dose activity change, negative = inhibition, usual class: inhibitors. 6.9% of 360,000 active. AID 588342;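 note: plate controls were vehicle for no effect and reference inhibitor for full effect; nearly all actives have a fitted effect of over 55% in size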
Target sequence (P08659 whole entry, looked up): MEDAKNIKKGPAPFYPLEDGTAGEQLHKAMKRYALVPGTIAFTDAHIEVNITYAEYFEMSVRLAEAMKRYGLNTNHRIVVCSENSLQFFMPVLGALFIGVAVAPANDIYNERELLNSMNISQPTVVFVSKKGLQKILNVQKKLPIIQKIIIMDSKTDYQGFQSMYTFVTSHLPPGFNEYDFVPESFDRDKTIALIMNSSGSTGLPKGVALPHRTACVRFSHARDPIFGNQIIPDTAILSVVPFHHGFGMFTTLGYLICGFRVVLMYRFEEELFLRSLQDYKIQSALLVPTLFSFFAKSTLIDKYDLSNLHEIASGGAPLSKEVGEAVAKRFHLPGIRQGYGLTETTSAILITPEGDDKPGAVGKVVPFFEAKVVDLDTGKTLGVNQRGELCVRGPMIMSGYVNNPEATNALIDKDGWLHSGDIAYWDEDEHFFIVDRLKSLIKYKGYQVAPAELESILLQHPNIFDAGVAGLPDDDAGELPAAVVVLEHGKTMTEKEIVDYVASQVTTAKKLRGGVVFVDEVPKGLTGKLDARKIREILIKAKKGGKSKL
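Biochemical qHTS of compounds, final roughly 60 µM downward over six points, against 10 nM purified firefly luciferase using Km concentrations of substrates (10 uM D-luciferin, 10 uM ATP) in Tris acetate pH 7.5 buffer; luminescence output.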
SMN2 splice up – SMN2 splice variant enhancement; HEK293 SMN2-luciferase splicing reporter, luminescence, 30-36 h; 2.8% of 210,000 active; Potency, µM (highest dose often 46.1 µM), for inactives: top-dose activity change, positive = activation, usual class: activators; AID 1458; note: % of control where 0% means no effect; nearly all actives have a fitted effect of over 55% in size
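HEK293 cells carry an SMN2 […]–luciferase reporter in which exon 7 inclusion puts luciferase in frame. Cells were plated 10-12 h before compound addition, then incubated 30-36 h at 37C. ONE-Glo luminescence was read; sodium butyrate at 4.5 mM final served as control.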
KinaseGlo FLuc – Kinase-Glo luciferase inhibition (counter-screen). Q27757. Kinase-Glo luciferase, ATP luminescence, 8 min. Potency, µM (series often up to 38.3 µM), for inactives: top-dose activity change, negative = inhibition, hits mostly inhibitors. 0.28% of 200,000 active; note: % is set by controls: 0 for no effect and ±100 for the full control effect; nearly all actives have a fitted effect of over 60% in size
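Compounds were added to a substrate mix at pH 7.2 (50 mM imidazole, 10 uM ATP, within the enzyme's linear range), followed by Kinase-Glo detection reagent; luminescence was measured after 8 minutes at ambient temperature.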
NPC1 prom act – activates the NPC1 promoter; 2.4% of 320,000 active; Potency, µM (top dose mostly 9.22 µM), for the others: at the top dose activation, actives largely listed as activators; AID 485313; Huh7 NPC1 promoter luciferase reporter, 24 h; note: % of control where 0% means no effect; nearly all actives have a fitted effect of over 60% in size
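Cells: Huh7 expressing luciferase under the NPC1 promoter, 1500/well. Seeded 2 h, compound added, incubated 24 h at 37 °C. Luciferase reagent, 10 min ambient, then luminescence.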
Rab9 prom act – activators of Rab9 promoter; Huh7 Rab9 promoter-luciferase reporter, luminescence, 24 h; Potency, µM (highest dose often 9.22 µM), inactives show at the highest dose activation, negative = inhibition, actives largely listed as activators; 2.8% of 320,000 active; AID 485297; note: % of control where 0% means no effect; nearly all actives have a fitted effect of over 60% in size
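Stable Rab9-luc Huh7, 1500 cells/well, 2 h settle; cmpd in DMSO, 24 h, 37 °C/5% CO2; luciferase reagent 10 min RT; luminescence.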
ELG1 genotox – genotoxicity induction in ELG1-luciferase HEK293T cells. 1.3% of 330,000 active. HEK293T ELG1-luciferase reporter, luminescence, 16 h. Potency, µM (series often up to 46 µM), for the others: at the top dose activity change, positive = activation, usual class: activators; note: % of control where 0% means no effect; nearly all actives have a fitted effect of over 60% in size
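HEK293T cells expressing luciferase-tagged ELG1 were exposed to compound or DMSO vehicle for 16 hr at 37 °C and 5% CO2. Luciferase activity was then measured with ONE-Glo after 30 min at room temperature.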
Numbers without * were called inactive; ? = inconclusive; . = no result given; [ ] = another dose, or the depositor's remark. Calls come from the whole dose curve; as a rule, active = well fitted curve in the direction sought with a large enough effect; inconclusive = small, poorly fitted or top-dose-only effect, or another doubt; inactive = no such curve, though single readings can be large; an effect the other way counts as inactive or inconclusive. Potency is the fitted concentration of half-maximal effect.

SMILES | FLuc modulator | SMN2 splice up | KinaseGlo FLuc | NPC1 prom act | Rab9 prom act | ELG1 genotox
Cc1ccc(Nc2nnc(SCC(=O)Nc3cccc(S(=O)(=O)NC4=NCCCCC4)c3)s2)cc1 | 1.9µM* | 12% | -2% | 11% | 1% | 5%
O=C1NC(=S)S/C1=C\C=C\c1ccc([N+](=O)[O-])o1 | 24µM* | . | . | -43% | -49% | ?
O=C(COc1ccccc1)Nc1ccncc1 | -10% | . | -7% | -2% | -3% | -1%
CN(CC1CCOCC1)C(=O)CC1C(=O)NCCN1C/C=C/c1ccccc1 (stereo not given) | 1% | . | 5% | -4% | -4% | 2%
COc1ccc(C(=O)Cc2nnc(C)s2)c(OC)c1 | ? | ? | 0% | 17% | ? | ?
O=C(c1ccc(O)cc1)c1ccc(O)cc1O | -17% | . | . | -1% | -4% | 3%
Cc1csc2nc(-c3cccc(NC(=O)c4cccc(F)c4)c3)cn12 | 9.5µM* | . | . | . | . | .
CCCOc1ccc(NC(=O)c2cc3cc(C)ccc3[nH]2)cc1 | -9% | . | . | 1.8µM* | ? | 10%
CCOC(=O)c1ccccc1NC(=O)C1CC(=O)N(c2ccccc2)C1 (stereo not given) | 0% | -6% | -1% | -2% | -1% | 0%
Cc1cccc(-c2nsc(SCC(=O)Nc3nccs3)n2)c1 | -15% | 17% | -2% | 4% | 18% | 11%
COCCn1c(C)cc(C(=O)CSc2ncn[nH]2)c1C | ? | 5.6µM* | 3% | 4% | 29% | 12%
N/C(Cc1ccc(Cl)cc1Cl)=N\OC(=O)c1ccccc1 | -19% | -4% | 0% | 0% | 2% | 0%
COCCNC(=O)Nc1cc(C(=O)NCc2ccc(C(C)C)cc2)ccc1N1CCCC1 | -15% | . | . | . | . | .
Cc1c([N+](=O)[O-])cc(S(=O)(=O)Nc2ccc(-c3ccc(N4CCCC4)nn3)cc2)cc1[N+](=O)[O-] | 19µM* | . | . | -2% | 9% | 3%
CC1CCCCN1C(=O)C1CC(c2ccc(F)cc2)=NO1 (stereo not given) | 21µM* | . | . | ? | 2µM* | 18%
COc1ccc(-c2ccc(SCC(=O)N3CCOCC3)nn2)cc1OC | 15µM* | -22% | -9% | 22% | 4% | ?
Cc1ccc(C(=O)c2oc3ccccc3c2NC(=O)Cc2coc3cc(C)ccc23)cc1 | -1% | -4% | . | . | . | .
COc1ccc(C(=O)O/N=C(\N)c2ccccc2)c(OC)c1 | 1.7µM* | 3.2µM* | ? | 3.2µM* | ? | ?
CCOc1ccc(Nc2sc(C(=O)c3ccc4c(c3)OCO4)c(N)c2S(=O)(=O)c2ccc(C)cc2)cc1 | 2% | . | . | . | . | .
O=c1cc(-c2ccccc2F)oc2ccccc12 | 11µM* | 13µM* | -6% | ? | 2.2µM* | ?
Brc1ccc(C2=NC(Cc3ccccc3)CO2)cc1 (stereo not given) | 6.7µM* | 7.1µM* | 3% | ? | ? | ?
Cc1ccc(Nc2nc(N)nc(-c3oc4ccccc4c3C)n2)cc1 | 7.6µM* | 13µM* | 1% | ? | -1% | 9.2µM*
CC(C)Cn1c(-c2cccs2)nc2nc3ccccc3nc21 | ? | -1% | -3% | -1% | 2% | -8%
CCc1ccc(-c2nc(CSCC(=O)NC3CC3)c(C)o2)cc1 | 19µM* | . | . | -15% | -29% | 2%
CN(C(=O)CCS(=O)(=O)c1ccc2c(c1)oc(=O)n2C)C1CCCCC1 | 4% | . | . | 1% | 0% | 0%
SMILES | FLuc modulator | SMN2 splice up | KinaseGlo FLuc | NPC1 prom act | Rab9 prom act | ELG1 genotox
Cc1cc2oc(=O)c(CC(=O)NCCCN(C)C)c(C)c2c2occ(C(C)(C)C)c12 | ? | . | . | 22% | -4% | 1%
COc1ccc(C2CC(=O)N(C)c3ccccc3S2)cc1OC (stereo not given) | ? | 21% | 2% | 25% | 4µM* | 18µM*
CCc1nnc(NC(=O)CSc2ccc(-c3ccccc3OC)nn2)s1 | ? | -3% | -1% | -7% | -4% | 8%
Cc1ccc(S(=O)(=O)Nc2ccc(-c3ccc(N4CCCCCC4)nn3)cc2)c(C)c1 | -19% | . | . | . | . | .
O=C(NCC1CCCO1)c1ccc(COc2ccccc2Br)cc1 (stereo not given) | 24µM* | -10% | -1% | 1% | -6% | 2%
OCCCCNCc1ccc(OCc2ccc(Cl)cc2Cl)cc1 | -5% | -8% | -6% | 1% | -5% | -3%
Cc1ccc(-c2nc3ccccc3n2C)o1 | 5.4µM* | 11µM* | 7.9µM* | 1.6µM* | 1.1µM* | 2.9µM*
CCCCOc1cccc(C(=O)Nc2ccc(NC(=O)c3cccs3)cc2)c1 | -2% | . | . | -8% | -5% | 18%
CCCCNC(=O)C(CC)Sc1nnc(-c2ccc(F)cc2)c(-c2ccc(F)cc2)n1 (stereo not given) | -6% | . | . | . | . | .
CCCCOc1ccc(C(=O)NC)cc1 | -14% | -6% | 0% | 11% | 1% | ?
CCn1c(SCC#N)nc2c(c1=O)C1(CCCC1)Cc1ccccc1-2 | 5% | 2% | 1% | -7% | 5% | -5%
Clc1ccc(-n2nnc(-c3cccnc3Cl)n2)cn1 | 13µM* | . | . | ? | ? | ?
Cc1cc(C(=O)Nc2ccc(Br)cn2)sc1C | . | . | . | 1µM* | 2.2µM* | ?
COc1ccc(C(=O)N/N=C(\C)c2ccccn2)cc1OC | ? | . | . | -5% | -30% | ?
COc1ccc([C@]23Cc4ccccc4C(O2)c2c(cc(C)n(Cc4ccccc4)c2=O)O3)cc1 | 3%[11.5 µM] | . | . | 4%[1.84 µM] | -5%[1.84 µM] | .
O=[N+]([O-])c1ccc(N=Nc2c(O)[nH]c3ccc(F)cc23)cc1 | -23% | . | . | 2.8µM* | ? | ?
CCc1ccccc1Nc1nc(N)nc(COC(=O)CCC(=O)c2ccc(F)cc2)n1 | -15% | . | . | 0% | -4% | 5%
